{
  "source": "PubChem BioAssay",
  "data": [
    {"test": "modulators of S6 phosphorylation in cells, primary screen, cell-based, A549, cytoblot, luminescence, serum-stimulated (AID 1158);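 further: serum-stimulated A549 lung adenocarcinoma cells; signal is phosphorylated S6 detected by cytoblot immunostaining with HRP secondary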", "conditions": "A549 phospho-S6 cytoblot, 5 h, higher = more signal", "values": [
      {"smiles": "COc1cc(OC)c(C(O)C2C=CC3C(=O)N(c4ccccc4)C(=O)C3N2Nc2ccccc2F)cc1Br", "note": "(configuration not stated)", "z-score": -0.822},
      {"smiles": "NC(=O)N1C(=O)C2C(C1=O)C1C=C(CCCO)C2C(c2ccc(CN3CCCC3)cc2)N1Cc1cccc(OC(F)(F)F)c1", "note": "(configuration not stated)", "z-score": -0.267},
      {"smiles": "CC(C)C[C@H]1NC(=O)[C@@]23C(=O)N[C@@H](Cc4ccccc4)C2[C@H](C)[C@@]2(C)O[C@H]2C3/C=C/C/C=C\\CNC(=O)[C@@H]2CCCN2C1=O", "note": "(some centres not stated)", "z-score": 0.0247},
      {"smiles": "COC(=O)[C@@]1(Cc2ccc(F)cc2)[C@H]2c3cc(C(=O)N(C)C)n(CCn4cc([N+](=O)[O-])nc4C)c3C[C@H]2CN1C(=O)c1ccccc1", "z-score": 0.0938},
      {"smiles": "C=CC[C@]1(C(=O)NCCCOC)N=C(c2ccc(OCCCO)cc2)O[C@H]1c1ccccc1", "z-score": 0.727},
      {"smiles": "COCCOC(=O)N1C(=O)[C@@]2(c3cc(C#CC4=CCCCC4)ccc31)[C@H](c1ccccc1OCCO)N1[C@H](c3ccccc3)[C@H](c3ccccc3)OC(=O)[C@H]1[C@@H]2C(N)=O", "z-score": 2.22},
      {"smiles": "CC(C)C[C@@H]1NC(=O)[C@@]23C(=O)N[C@@H](Cc4ccccc4)C2[C@H](C)[C@@]2(C)O[C@H]2C3/C=C/C/C=C\\CNC(=O)[C@@H](CC(C)C)NC1=O", "note": "(some centres not stated)", "z-score": 0.0885}
    ]}
  ]
}
